High-throughput results from PubChem BioAssay.
Hits are enriched below; roughly 4.7% of the tested compounds scored in any of these assays.
SKKanGAS inh: SKKanGAS growth inhibition; S. pyogenes SKKanGAS, kanamycin growth, BacTiter-Glo, 6 h; inhibition, % at 7.5 µM; hit rate 1.3% among 300,000; AID 1662;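 active means mean replicate score, as percent of positive control median, at least 50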;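 further: strain carries kanamycin resistance gene driven by streptokinase promoter and grows in 40 µg/ml kanamycin; loss of luminescence reflects streptokinase promoter inhibition or plain growth inhibition; 0% = median of DMSO wells and 100% = positive control at its reference dose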
TIM10 inh: growth inhibitors of TIM10 yeast strain; hit rate 1.4% among 330,000; S. cerevisiae TIM10 strain growth, BacTiter-Glo luminescence, 24 h; inhibition, % at 10 µM; AID 463195;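 active means inhibition of 40% or more at the single tested concentration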;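 further: wild-type TIM10 isogenic control strain grown at permissive 25 °C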
ATG4B inh: inhibitors of human ATG4B cysteine protease. hit rate 0.51% among 340,000. ATG4B cleavage of LC3-PLA2, NBD-HPC fluorescence, 1 h. AID 504462. inhibition, % at 8.33 µM. Q9Y4P1; in the data active means inhibition above about 40%
Target sequence (Q9Y4P1 whole entry, looked up): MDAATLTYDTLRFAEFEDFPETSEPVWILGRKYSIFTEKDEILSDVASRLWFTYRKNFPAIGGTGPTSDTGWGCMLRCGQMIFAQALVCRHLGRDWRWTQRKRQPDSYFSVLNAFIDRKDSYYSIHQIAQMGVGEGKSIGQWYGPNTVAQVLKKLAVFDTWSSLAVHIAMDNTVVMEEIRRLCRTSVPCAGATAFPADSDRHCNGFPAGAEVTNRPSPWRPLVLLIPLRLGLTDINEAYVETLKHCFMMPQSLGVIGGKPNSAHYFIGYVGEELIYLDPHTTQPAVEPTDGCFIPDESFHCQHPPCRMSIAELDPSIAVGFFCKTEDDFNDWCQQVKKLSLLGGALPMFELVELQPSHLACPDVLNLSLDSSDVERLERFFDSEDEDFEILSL
tim10-1 inh: tim10-1 yeast growth inhibition | AID 463190 | hit rate 2.2% among 330,000 | S. cerevisiae tim10-1 ts strain growth, BacTiter-Glo, 24 h | inhibition, % at 20 µM;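 active means inhibition of at least 40%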;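 further: mutant grown at 25 °C; 0% = DMSO wells with yeast and 100% = wells holding no yeast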
PfHsp90 set2: inhibits growth of yeast expressing Plasmodium falciparum Hsp90; inhibition, % at 9.4 µM; S. cerevisiae expressing PfHsp90, BacTiter-Glo ATP, 48 h; yeast lacking PDR1 and PDR3 efflux regulators; hit rate 0.32% among 310,000;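 active means every replicate shows inhibition above about 80%, whatever the replicate mean, limit read from the data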;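 further: 0% = DMSO neutral controls and 100% = 20 µM radicicol positive controls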
tim23-1 inh: growth inhibitors of tim23-1 mutant yeast. hit rate 1.3% among 330,000. S. cerevisiae tim23-1 growth, BacTiter-Glo luminescence, 24 h. inhibition, % at 20 µM. AID 463212;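 active means growth inhibition of the mutant yeast at or above 50%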;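 further: temperature-sensitive mutant grown at 25 °C; plate controls were DMSO-treated mutant yeast for no effect and medium wells lacking yeast for full effect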
* marks the source's active call; other numbers are inactive results; . = not tested or not shown.

SMILES	SKKanGAS inh	TIM10 inh	ATG4B inh	tim10-1 inh	PfHsp90 set2	tim23-1 inh
Clc1ccc(C2C3=C(Nc4ncnn42)c2ccccc2CC3)cc1 (stereo not given)	70.2*	16.1	.	26.2	.	16.6
CC(=O)OCC1=C(C(=O)O)N2C(=O)C(NC(=O)C(C)Cn3nc(C)c(Cl)c3C)C2SC1 (stereo not given)	100.9*	5.1	2.3	20.9	-4.0	-8.9
O=C(CSc1nc2ccccc2s1)N/N=C/c1cc([N+](=O)[O-])ccc1O	90.6*	-0.1	19.7	2.0	-31.8	19.0
O=C1/C(=C/c2ccc(O)c([N+](=O)[O-])c2)SC(=S)N1Cc1ccccc1	29.9	12.4	39.9	18.6	-7.2	7.7
COc1ccc(/C(C)=N/NC(=O)CNC(=O)c2cccs2)cc1OC	2.7	-5.4	-0.3	5.9	.	11.5
COc1cc(/C=C2\N=C(C)OC2=O)cc(OC)c1OC	-2.4	4.0	-8.4	9.8	13.3	21.7
O=C(O)CC(Cc1ccccc1)c1ccc2c(c1)OCO2 (stereo not given)	-5.9	-5.7	3.8	3.2	.	18.3
CCN(CC)c1ccc(-c2nn3c(-c4cccnc4)nnc3s2)cc1	67.6*	.	6.4	.	8.6	.
c1ccc(-c2noc(-c3ccc4ccccc4c3)n2)nc1	21.6	18.3	-3.1	31.5	29.7	30.8
C#CCOc1ccc2c(C)cc(=O)oc2c1	-1.5	6.5	1.7	0.9	25.0	5.4
Cc1ccc(C)c(NC(=S)NNC(=O)c2csc3c2CCCC3)c1	-0.5	14.8	9.3	36.9	-1.9	18.8
COc1cccc(-c2nc3ccccc3s2)c1	9.8	11.5	5.3	22.8	.	24.0
CCOC(=O)c1c(C)[nH]c(C(=O)OCC(O)=C(C#N)c2nc3ccccc3[nH]2)c1C	.	.	-5.9	.	1.2	.
CC(C)(C)c1cc(Cl)c(O)c(NC(=S)NC(=O)c2cccnc2)c1	81.6*	19.9	-3.0	9.5	-8.4	4.1
Cc1[nH]n(-c2ncc(-c3ccccc3)s2)c(=O)c1C(c1ccc(Br)cc1)C(C#N)C#N (stereo not given)	86.1*	29.5	39.4	36.7	-74.2	47.3
CS(=O)(=O)N1CCN(c2ccc(NC(=S)NC(=O)c3cccs3)cc2)CC1	8.0	4.5	-3.3	-9.2	0.5	0.9
CC(C)c1ccc(OC(=O)c2ccc3c(=O)n4c(nc3c2)CCC4)cc1	80.5*	5.8	3.5	16.9	.	-1.1
COc1cccc(N=Nc2ccc3cccnc3c2O)c1	117.6*	14.0	1.2	12.7	103.9*	43.3
CC1CC(C)CN(Cc2nc(N)nc(Nc3ccc4ccccc4c3)n2)C1 (stereo not given)	51.8*	5.8	-6.5	17.5	1.1	9.0
COc1ccc(/C=C/C(=O)Nc2ccc(OC)nc2)cc1	-9.9	-19.9	5.6	-37.9	-37.9	-26.7
Cc1nc(N)nc(N)c1/C=C/C(C)(C)c1ccc(Cl)cc1	96.9*	.	-8.6	.	-8.3	.
CO/N=C(\C(=O)N[C@@H]1C(=O)N2C(C(=O)O)=C(COC(N)=O)CS[C@H]12)c1ccco1	102.5*	-2.3	-3.9	8.2	13.6	2.1
CC(C)Oc1cccc(C(=O)C2CCCN(C(=O)c3cncs3)C2)c1 (stereo not given)	-11.9	-4.3	5.6	18.2	-8.6	5.4
Cc1ccc(NC(=S)N=Nc2c(O)[nH]c3ccccc23)cc1	73.1*	17.1	-3.3	37.9	-37.5	4.7
CC(C)C[C@H](NC(=O)c1[nH]cnc1C(=O)N[C@@H](C)C(=O)OCc1ccccc1)C(=O)OCc1ccccc1	.	15.8	-2.2	13.2	-2.6	28.5
SMILES	SKKanGAS inh	TIM10 inh	ATG4B inh	tim10-1 inh	PfHsp90 set2	tim23-1 inh
CCN(CC)CCCNC(=O)Cn1cnc2ccc(S(=O)(=O)N3CCC(C)CC3)cc2c1=O	-2.6	-4.0	-3.0	11.3	-7.0	7.2
CC(=O)OCCCNc1cc(Sc2ccc(C)cc2)c2nonc2c1[N+](=O)[O-]	-5.6	-3.9	5.1	-18.7	11.5	-8.4
Oc1c(C(c2ccccc2)N2CCOCC2)ccc2ccccc12 (stereo not given)	.	.	-10.4	.	101.1*	.
O=C(N/N=C/c1cc([N+](=O)[O-])ccc1O)c1ccc2c(c1)OCCO2	69.8*	1.6	1.7	8.7	0.7	0.1
Cc1c(Cc2ccccc2)c(=O)oc2cc(OCc3ccc(C(=O)O)cc3)ccc12	54.4*	14.2	16.4	7.0	-20.2	30.6
C#C[C@]1(O)CC[C@H]2[C@@H]3CCc4cc(OC5CCCC5)ccc4[C@H]3CC[C@@]21C	103.1*	11.9	3.0	16.5	-13.4	27.2
